Assay [1] deals with Methanococcus maripaludis chaperonin (MmCpn) (UniProt Q6LX38). As to the kind of experiment: High-Throughput Screening for Modulators of Cytosolic Chaperonin Activity: MmCpn Primary Screen (AID 488978).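 Further: 50 nM MmCpn enzyme hydrolysing 30 µM ATP at 37 °C; 0% is about no effect.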 The procedure, abridged:
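Measures ATPase turnover of the M. maripaludis chaperonin (50 nM final) against 30 uM ATP over 10 min at 37C, with compound added 5 min beforehand at room temperature. ADP is quantified by HTRF immunodetection.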

Assay [2] deals with Transient receptor potential cation channel subfamily V member 1 (Homo sapiens) (UniProt Q8NER1). As to the kind of experiment: HTS Assay for Compounds that Act as Enhancers of the Vanilloid Receptor 1 (AID 488979). Further: 0% is about no effect. A digest of the protocol:
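TRPV1-expressing cells loaded with Fluo-8 calcium dye; compounds added and calcium influx read kinetically for 3 min (agonist phase), then capsaicin at EC20 added and read 2 min more for enhancement. Fluorescence ex 480/em 520 nm.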

The target in assay [3] is Thyrotropin receptor (Homo sapiens) (UniProt P16473). As to the kind of experiment: qHTS Assay for Antagonists of the Thyroid Stimulating Hormone Receptor (AID 488980). Further: series mostly up to about 58 µM; 0% is about no effect. A digest of the protocol:
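Cells expressing human TSHR (HEK293) are dispensed in HBSS/HEPES containing 70 uM RO 20-1724, compound is added, then TSH at EC80 (4 nM final). Antibody in lysis buffer follows, 30 minutes at room temperature before HTRF detection.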

Assay [4] addresses D(1A) dopamine receptor (Homo sapiens) (UniProt P21728). As to the kind of experiment: HTS Assay for Allosteric Agonists of the Human D1 Dopamine Receptor: Primary Screen for Agonists (AID 488981). Further: 0% is about no effect. The procedure, abridged:
(§1)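 Tetracycline-induced HEK293 T-REx cells force-coupled to calcium signalling were incubated overnight at 30 C and dye-loaded at room temperature. Calcium flux over 180 s after compound addition flagged agonists; a further 180 s read after EC20 dopamine flagged potentiators.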

The target is the same in assay [5]. As to the kind of experiment: HTS Assay for Allosteric Agonists of the Human D1 Dopamine Receptor: Primary Screen for Potentiators (AID 488982). Further: 0% is about no effect. A digest of the protocol: as §1
Assay [6] has the same target. As to the kind of experiment: HTS Assay for Allosteric Agonists of the Human D1 Dopamine Receptor: Primary Screen for Antagonists (AID 488983).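 Further: calcium flux response to an EC80 dopamine challenge measured with no-wash dye; on the % scale 0 is the no-effect control and ±100 the full control effect; nearly all actives have a fitted effect of over 65% in size.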 The procedure, abridged: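 Calcium-flux read-out in inducible HEK293 T-REx cells expressing D1, dye-loaded 30–90 min at room temperature. Kinetic reads: 180 s after compound (agonist phase), then 180 s after an EC80 dopamine challenge.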

The nature of assay [7]: Validation screen for small molecules that induce genotoxicity in human embryonic kidney (HEK293T) cells expressing luciferase-tagged ELG1 (AID 493106). Further: 0% is about no effect. The procedure, abridged:
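ELG1-luciferase reporter readout (ONE-Glo, 30 min, room temperature) after 16 hr compound treatment at 37 °C of HEK293T cells at 2,000 per well. Rising luminescence flags genotoxic stress.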

Assay [8] has as its target Thyrotropin-releasing hormone receptor (Homo sapiens) (UniProt P34981). As to the kind of experiment: qHTS for Small Molecule Agonists and Allosteric Enhancers of Human TRH Receptor: Validation Screen for Agonists (AID 493127;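 active means calcium activation more than 3 SD above the typical response in the agonist read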;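 further: intracellular calcium rise by fluo-8 fluorescence before TRH EC20 addition; 0% is about no effect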). Conditions: TRH receptor agonist cell assay; at 2 µM; stronger effect = higher value. A digest of the protocol:
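Compound-evoked intracellular calcium release in fluo-8-loaded TRHR cells, read kinetically on FDSS (Ex 480/Em 530, 1 s/cycle) after 23 nL pintool transfer. Agonist phase preceded 10 nM TRH EC20 addition.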

Assay [9] is described as follows: Nrf2 qHTS screen for inhibitors: Validation (AID 493153; active means well fitted inhibition curve with a large enough effect in the main read-out, with a control signal flat, not every such curve was filed as active). Particulars: Potency: luciferase luminescence; viability change: measured here: cytotoxicity max response. The procedure, abridged: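 Concentration-response on A549 ARE_Fluc reporter cells exposed 18-24 h at 37 C, 5% CO2. Cytotoxicity read first by CellTiter-Fluor fluorescence (Ex 405/Em 525), then Nrf2 inhibition by BugLite luminescence after 15 min.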

Assay [10] is described as follows: qHTS for Inhibitors of Cell Surface uPA Generation: Validation Assay (AID 493164).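 Further: RAW 264.7 macrophage cells exposed to compound for 18 h; 0% is about no effect.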 A digest of the protocol:
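ATP-Lite luminescence read-out: ATP remains high when uPA activity-dependent LF translocation into the cytoplasm is blocked. RAW 264.7 cells, 18 h compound exposure at 37 C; 7-point titration, 2.45 nM to 38.3 uM final.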

Assay [11] addresses Galactokinase (Homo sapiens) (UniProt P51570). As to the kind of experiment: qHTS Validation Assay for Inhibitors of Human Galactokinase (GALK) (AID 493189). Further: 0% is about no effect. A digest of the protocol: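 Compounds were pin-transferred into ATP buffer, then GALK-galactose mix was added (final 5 nM enzyme, 100 uM galactose, 35 uM ATP). After 1 h at room temperature, remaining ATP was measured luminescently.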

Assay [12] has as its target Peptidyl-prolyl cis-trans isomerase NIMA-interacting 1 (Homo sapiens) (UniProt Q13526). As to the kind of experiment: qHTS Validation Assay to Find Inhibitors of Pin1 (AID 504536; active means well fitted inhibition curve with a large enough effect in the polarisation, with a control signal flat, not every such curve was filed as active; the % refers to the polarisation; further: potency means the concentration at half of the fitted maximal effect). The procedure, abridged: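 Fluorescence polarization competition: compounds (titration) displace HiFluor-488-labeled Pin1-1b peptide from Pin1 (0.3 uM final) in pH 7.5 HEPES buffer with DTT, 10 min at room temperature; %Activity normalized to no-enzyme wells, curves fitted.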

Assay [13] concerns the target Phosphoglycerate kinase, glycosomal (Trypanosoma brucei brucei) (UniProt P07378). As to the kind of experiment: qHTS Validation Assay to Find Inhibitors of Phosphoglycerate Kinase (AID 504547). Further: potency means the concentration at half of the fitted maximal effect. A digest of the protocol:
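In TEA buffer (100mM, pH 7.6) containing 5mM MgCl2 and 0.01% Tween-20, the GAPDH-coupled PGK reaction proceeded for 60 minutes at room temperature before a single luminescence reading using Kinase-Glo Plus.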

Assay [14] concerns the target Ubiquitin carboxyl-terminal hydrolase 1 (Homo sapiens) (UniProt O94782). As to the kind of experiment: Inhibitors of USP1/UAF1: Pilot qHTS (AID 504865).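 Further: rhodamine fluorescence freed from ubiquitin-rhodamine substrate followed over time; top concentration of the series differs between compounds; on the % scale 0 is the no-effect control and ±100 the full control effect; nearly all actives have a fitted effect of over 35% in size.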 A digest of the protocol:
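Kinetic fluorescence assay: 1nM USP1/UAF1, 15 min compound preincubation, then 150nM Ub-Rho; 480/540 nm.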

Assay [15] is described as follows: qHTS for Inhibitors of ATXN expression: Validation of Cytotoxic Assay (AID 588349). Further: on the % scale 0 is the no-effect control and ±100 the full control effect. The procedure, abridged: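 Cytotoxicity counter-screen: ATP-based luminescent viability (CellTiter Glo) after 72 hr exposure of HEK293 cells to a compound titration at 37 degrees C.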
Assay [16] has as its target ATPase family AAA domain-containing protein 5 (Homo sapiens) (UniProt Q96QE3). As to the kind of experiment: Validation screen for small molecules that inhibit ELG1-dependent DNA repair in human embryonic kidney (HEK293T) cells expressing luciferase-tagged ELG1 (AID 493107). Further: nearly all actives have a fitted effect of over 70% in size. Further: potency means the concentration at half of the fitted maximal effect. A digest of the protocol:
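Luciferase read-out, ONE-Glo, 30 min at room temperature, follows 16 h co-exposure at 37 C of compound and the DNA-damaging agent 5-fluorouridine. Cells: HEK293T with ELG1-luciferase fusion, 2,000 per well, DMSO as vehicle.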

Assay [17] in a line: Validation screen for small molecules that induce DNA re-replication in SW480 colon adenocarcinoma cells (AID 504364). Further: 0% is about no effect. A digest of the protocol:
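Image-based DNA content read-out: Hoechst stain 40 min, total nuclear fluorescence intensity (ex 405 nm, em 500-530 nm) after 48 h compound exposure of 250 SW480 cells/well at 37 C, 5% CO2, versus DMSO vehicle.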

The target in assay [18] is phosphoglycerate mutase (Leishmania major) (UniProt Q4Q090). As to the kind of experiment: qHTS Validation Assay to Find Inhibitors of Phosphoglycerate Mutase (AID 504548). Further: series mostly up to about 58 µM; on the % scale 0 is the no-effect control and ±100 the full control effect. Conditions: Potency: inhibition qHTS. The procedure, abridged: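 Lm PGAM 1.25nM final; 100 mM TEA pH 7.6, 5 mM MgCl2, 0.01% Tween-20; 45 min RT; Kinase-GloPlus, 10 min; end-point luminescence. Enzyme-free wells as negative controls.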

The target in assay [19] is ATP-dependent 6-phosphofructokinase (Trypanosoma brucei brucei) (UniProt O15648). As to the kind of experiment: qHTS Assay to Find Inhibitors of T. brucei phosphofructokinase: hit validation (AID 492961).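 Further: luminescence reports ADP formed as PFK phosphorylates fructose-6-phosphate with ATP; series mostly up to about 51 µM; on the % scale 0 is the no-effect control and ±100 the full control effect.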 The procedure, abridged:
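PFK 1.25 nM, F6P 0.5 mM, ATP 0.1 mM, MgCl2 5 mM, 0.1 M TEA pH 8.0, Tween20 0.01%, BSA 0.1%; 45 min RT. ADP-Glo two-step detection, luminescence. qHTS titration; curve fitting with curve-class categorization.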

Each structure is given as a SMILES string. Results filed as inconclusive are left out. Active and inactive are the calls of the source. Unless noted, the call rests on the fitted dose curve; in most records, active means well fitted curve in the direction sought with a large enough effect; inconclusive means small, poorly fitted or top-dose-only effect, or another doubt; inactive means no such curve, though single readings can be large; an effect the other way counts as inactive or inconclusive.

Chain of Galactokinase (Homo sapiens) (P51570 whole entry, looked up): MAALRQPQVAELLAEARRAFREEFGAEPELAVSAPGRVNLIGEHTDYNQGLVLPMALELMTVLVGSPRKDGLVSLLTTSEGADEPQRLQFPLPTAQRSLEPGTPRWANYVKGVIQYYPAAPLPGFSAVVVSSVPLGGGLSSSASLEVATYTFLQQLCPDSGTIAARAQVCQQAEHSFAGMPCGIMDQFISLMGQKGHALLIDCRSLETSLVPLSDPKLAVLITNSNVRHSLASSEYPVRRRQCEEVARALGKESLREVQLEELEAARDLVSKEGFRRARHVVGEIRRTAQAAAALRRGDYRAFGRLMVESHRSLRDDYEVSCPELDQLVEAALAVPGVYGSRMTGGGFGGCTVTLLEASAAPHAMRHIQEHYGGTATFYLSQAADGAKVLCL
Chain of Thyrotropin receptor (Homo sapiens) (P16473 whole entry, looked up): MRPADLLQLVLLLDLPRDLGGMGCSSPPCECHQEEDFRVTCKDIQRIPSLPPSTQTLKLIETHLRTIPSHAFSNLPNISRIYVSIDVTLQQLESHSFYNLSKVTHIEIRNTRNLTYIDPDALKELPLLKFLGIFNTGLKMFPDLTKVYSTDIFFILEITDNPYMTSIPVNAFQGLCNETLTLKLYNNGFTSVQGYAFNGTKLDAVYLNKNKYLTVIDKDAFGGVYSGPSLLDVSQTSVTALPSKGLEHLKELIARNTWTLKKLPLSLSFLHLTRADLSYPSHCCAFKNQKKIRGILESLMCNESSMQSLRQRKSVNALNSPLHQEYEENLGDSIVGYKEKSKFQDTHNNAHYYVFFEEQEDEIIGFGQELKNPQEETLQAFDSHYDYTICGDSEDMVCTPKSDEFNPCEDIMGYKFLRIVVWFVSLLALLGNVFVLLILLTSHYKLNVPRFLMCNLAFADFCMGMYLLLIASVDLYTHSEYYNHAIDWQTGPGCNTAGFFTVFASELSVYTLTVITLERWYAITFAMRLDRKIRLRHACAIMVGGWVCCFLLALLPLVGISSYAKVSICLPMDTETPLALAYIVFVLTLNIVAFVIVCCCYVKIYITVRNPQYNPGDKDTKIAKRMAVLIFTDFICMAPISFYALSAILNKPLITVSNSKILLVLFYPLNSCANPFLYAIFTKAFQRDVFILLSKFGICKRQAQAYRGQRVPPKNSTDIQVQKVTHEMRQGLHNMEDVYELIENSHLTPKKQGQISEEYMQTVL
Chain of D(1A) dopamine receptor (Homo sapiens) (P21728 whole entry, looked up): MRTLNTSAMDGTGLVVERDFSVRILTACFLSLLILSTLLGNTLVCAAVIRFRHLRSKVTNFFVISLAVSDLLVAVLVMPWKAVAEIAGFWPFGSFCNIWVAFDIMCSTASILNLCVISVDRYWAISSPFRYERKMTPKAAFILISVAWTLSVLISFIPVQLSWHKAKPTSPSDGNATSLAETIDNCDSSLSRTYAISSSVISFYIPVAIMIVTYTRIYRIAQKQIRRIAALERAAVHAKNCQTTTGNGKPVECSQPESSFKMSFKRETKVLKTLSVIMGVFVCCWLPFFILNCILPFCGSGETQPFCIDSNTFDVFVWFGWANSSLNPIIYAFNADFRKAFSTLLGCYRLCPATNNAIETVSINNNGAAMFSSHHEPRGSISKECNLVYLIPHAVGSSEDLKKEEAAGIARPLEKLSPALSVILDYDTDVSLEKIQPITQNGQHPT
Chain of Methanococcus maripaludis chaperonin (MmCpn) (Q6LX38 1-543): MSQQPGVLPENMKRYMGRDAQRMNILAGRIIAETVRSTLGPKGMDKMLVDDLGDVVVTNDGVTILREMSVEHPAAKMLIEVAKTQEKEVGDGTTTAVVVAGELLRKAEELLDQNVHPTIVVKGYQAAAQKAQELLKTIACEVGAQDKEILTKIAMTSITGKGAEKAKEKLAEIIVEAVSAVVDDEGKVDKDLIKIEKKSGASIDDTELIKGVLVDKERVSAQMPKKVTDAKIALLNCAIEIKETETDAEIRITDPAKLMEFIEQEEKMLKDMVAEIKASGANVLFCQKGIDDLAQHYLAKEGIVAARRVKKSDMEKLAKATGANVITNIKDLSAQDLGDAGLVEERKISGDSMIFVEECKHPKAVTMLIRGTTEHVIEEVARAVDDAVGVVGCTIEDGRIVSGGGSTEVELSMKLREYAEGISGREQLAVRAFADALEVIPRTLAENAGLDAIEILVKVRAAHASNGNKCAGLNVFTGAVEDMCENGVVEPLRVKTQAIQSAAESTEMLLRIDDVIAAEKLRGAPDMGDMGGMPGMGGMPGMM
Chain of Transient receptor potential cation channel subfamily V member 1 (Homo sapiens) (Q8NER1 whole entry, looked up): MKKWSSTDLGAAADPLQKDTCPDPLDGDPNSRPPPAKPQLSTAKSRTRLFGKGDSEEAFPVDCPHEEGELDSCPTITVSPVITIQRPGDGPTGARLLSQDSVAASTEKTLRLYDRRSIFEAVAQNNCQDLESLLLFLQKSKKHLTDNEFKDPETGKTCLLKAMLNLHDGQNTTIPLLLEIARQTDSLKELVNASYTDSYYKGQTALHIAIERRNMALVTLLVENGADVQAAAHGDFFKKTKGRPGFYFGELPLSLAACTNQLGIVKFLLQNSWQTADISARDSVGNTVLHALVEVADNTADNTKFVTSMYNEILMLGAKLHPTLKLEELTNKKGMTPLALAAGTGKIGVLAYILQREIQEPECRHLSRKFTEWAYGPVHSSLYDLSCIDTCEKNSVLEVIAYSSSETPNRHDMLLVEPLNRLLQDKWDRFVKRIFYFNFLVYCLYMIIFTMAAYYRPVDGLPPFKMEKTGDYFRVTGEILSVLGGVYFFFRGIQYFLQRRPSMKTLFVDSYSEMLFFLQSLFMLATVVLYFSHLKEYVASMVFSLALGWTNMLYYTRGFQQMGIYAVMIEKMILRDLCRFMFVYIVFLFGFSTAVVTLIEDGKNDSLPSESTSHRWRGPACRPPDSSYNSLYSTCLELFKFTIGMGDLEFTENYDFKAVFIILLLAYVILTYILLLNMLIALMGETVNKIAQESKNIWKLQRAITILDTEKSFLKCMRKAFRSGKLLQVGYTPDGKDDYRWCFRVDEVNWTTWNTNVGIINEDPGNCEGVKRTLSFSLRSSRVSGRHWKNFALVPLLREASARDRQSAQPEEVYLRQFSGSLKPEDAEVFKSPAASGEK
Chain of phosphoglycerate mutase (Leishmania major) (Q4Q090 1-553): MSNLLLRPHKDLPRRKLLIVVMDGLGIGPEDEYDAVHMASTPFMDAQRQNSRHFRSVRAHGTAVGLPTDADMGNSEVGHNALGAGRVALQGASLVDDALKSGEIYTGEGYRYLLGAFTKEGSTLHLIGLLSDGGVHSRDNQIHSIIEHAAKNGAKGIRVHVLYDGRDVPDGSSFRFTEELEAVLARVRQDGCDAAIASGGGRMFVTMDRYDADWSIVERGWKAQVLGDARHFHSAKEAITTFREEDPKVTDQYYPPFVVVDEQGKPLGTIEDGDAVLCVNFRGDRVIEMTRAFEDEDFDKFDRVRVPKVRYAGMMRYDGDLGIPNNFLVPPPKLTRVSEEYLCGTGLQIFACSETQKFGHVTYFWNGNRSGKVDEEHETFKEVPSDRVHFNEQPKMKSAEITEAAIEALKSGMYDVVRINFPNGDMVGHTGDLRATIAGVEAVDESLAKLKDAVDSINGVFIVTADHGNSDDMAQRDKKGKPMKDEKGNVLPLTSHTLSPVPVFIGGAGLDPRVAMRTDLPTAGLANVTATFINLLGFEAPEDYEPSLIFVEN
Chain of Ubiquitin carboxyl-terminal hydrolase 1 (Homo sapiens) (O94782 whole entry, looked up): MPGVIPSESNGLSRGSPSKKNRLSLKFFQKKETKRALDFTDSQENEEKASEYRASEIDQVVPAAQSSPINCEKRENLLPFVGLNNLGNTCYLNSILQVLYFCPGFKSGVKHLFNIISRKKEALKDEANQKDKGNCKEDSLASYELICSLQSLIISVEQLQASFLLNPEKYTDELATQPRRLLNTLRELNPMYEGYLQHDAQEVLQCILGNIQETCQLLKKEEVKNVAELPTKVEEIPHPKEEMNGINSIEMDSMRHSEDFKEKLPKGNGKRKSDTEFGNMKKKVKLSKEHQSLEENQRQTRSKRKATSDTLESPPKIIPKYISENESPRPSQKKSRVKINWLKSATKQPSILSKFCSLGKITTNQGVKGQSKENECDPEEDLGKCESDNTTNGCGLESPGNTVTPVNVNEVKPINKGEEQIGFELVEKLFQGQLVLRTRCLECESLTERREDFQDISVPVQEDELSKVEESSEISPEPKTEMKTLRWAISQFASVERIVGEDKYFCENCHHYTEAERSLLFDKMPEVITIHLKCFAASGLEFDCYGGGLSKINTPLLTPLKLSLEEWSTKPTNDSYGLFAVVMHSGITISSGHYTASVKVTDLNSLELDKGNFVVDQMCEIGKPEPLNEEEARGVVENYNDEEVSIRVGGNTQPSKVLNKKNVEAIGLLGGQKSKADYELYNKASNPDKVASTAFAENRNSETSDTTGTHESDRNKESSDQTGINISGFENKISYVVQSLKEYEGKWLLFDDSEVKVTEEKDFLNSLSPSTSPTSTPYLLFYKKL
Chain of Thyrotropin-releasing hormone receptor (Homo sapiens) (P34981 whole entry, looked up): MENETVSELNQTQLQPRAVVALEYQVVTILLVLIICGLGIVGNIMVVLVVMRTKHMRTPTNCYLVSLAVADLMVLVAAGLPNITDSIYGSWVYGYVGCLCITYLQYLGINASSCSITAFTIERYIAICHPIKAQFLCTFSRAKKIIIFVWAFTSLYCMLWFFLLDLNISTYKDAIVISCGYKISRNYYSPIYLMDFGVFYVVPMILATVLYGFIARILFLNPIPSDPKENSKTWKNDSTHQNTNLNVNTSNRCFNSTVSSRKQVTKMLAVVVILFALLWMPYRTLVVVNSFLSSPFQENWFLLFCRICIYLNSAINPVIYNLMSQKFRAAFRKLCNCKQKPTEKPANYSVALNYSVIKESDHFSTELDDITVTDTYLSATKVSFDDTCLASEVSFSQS
Chain of Peptidyl-prolyl cis-trans isomerase NIMA-interacting 1 (Homo sapiens) (Q13526 whole entry, looked up): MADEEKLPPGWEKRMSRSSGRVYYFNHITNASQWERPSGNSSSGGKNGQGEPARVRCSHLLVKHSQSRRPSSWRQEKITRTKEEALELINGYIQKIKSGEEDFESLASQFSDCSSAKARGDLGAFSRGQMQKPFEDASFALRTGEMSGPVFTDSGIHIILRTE

For the compound `O=C(Nc1ccccc1)c1cc([N+](=O)[O-])ccc1Cl`, the outcome in assay [1], in assay [2], in assay [3] and in [10] was inactive. The Potency result in assay [4], in assay [5], in [6], in [7], in assay [9] and in assay [11] was “inactive” throughout. The Potency entry in assay [12], in assay [13], in [14] and in assay [15] was “inactive” throughout. Also, the activation in [8] was 0.375% (inactive). Moreover, the viability change in assay [9] was -4.87%.
On to `CN1C2CCC1CC(OC(=O)C(O)c1ccccc1)C2` (stereo unspecified), for which the compound was classed as inactive in assay [1], in [2], in assay [3] and in [10]. The Potency entry in [4], in assay [5], in assay [6], in assay [7], in assay [16] and in assay [9] was “inactive” each time. For the same compound, the Potency result in assay [11], in assay [17], in assay [12], in [13], in assay [18] and in [14] was “inactive” throughout. For the same compound, in assay [15], the Potency result is “inactive”. Further, the activation in [8] was 1.19% (inactive). For the same compound, the viability change in assay [9] is -17.3%.
Consider `O=C(O)c1cc(=O)c2c(Cl)cc(Cl)cc2[nH]1`, for which the compound was called inactive in assay [1], in [2], in assay [3] and in [10]. For the same compound, the Potency result in assay [4], in assay [5], in assay [6], in [7], in [16] and in [9] was “inactive” in each case. Besides, the Potency entry in assay [11], in [17], in assay [12], in [13], in assay [18] and in assay [14] was “inactive” each time. Also, in assay [15], the Potency entry was “inactive”. Further, the activation in [8] was 1.56% (inactive). The viability change in assay [9] was -1.84%.
As to `N#C/C(=C\c1ccc(O)c(O)c1)C(=O)c1ccc(O)c(O)c1`, the call in [1], in assay [2] and in [3] was inactive. The Potency result in assay [4], in [5], in [6], in assay [7], in assay [9] and in assay [11] was “inactive” throughout. Further, the Potency result in [14] and in assay [15] was “inactive” each time. Also, the activation in [8] is -0.562% (inactive). Besides, the viability change in assay [9] is -19.7%. In addition, the Potency in [12] was 1690 nM (active); in assay [13], 757 nM (active).
`CCCN(CC1CC1)c1nc(C)nc(Nc2c(Cl)cc(Cl)cc2Cl)c1Cl`: the call in [1], in assay [2], in [3] and in [10] was inactive. In addition, the Potency entry in assay [4], in assay [5], in assay [6], in assay [7], in assay [9] and in assay [11] was “inactive” in each case. Further, the Potency result in [17], in assay [12], in [13], in [18], in assay [14] and in [15] was “inactive” in each case. In addition, in [8], the activation was -7.44% (inactive). The viability change in assay [9] is 7.51%.
On to `N#C/C(=C\c1ccc(O)c(O)c1)C(=O)NCc1ccccc1`, for which the compound was classed as inactive in assay [1], in assay [2], in assay [3] and in assay [10]. In addition, the Potency result in assay [4], in assay [5], in [6], in [7], in assay [11] and in assay [17] was “inactive” each time. The Potency entry in assay [13] and in assay [18] was “inactive” throughout. Further, in assay [8], the activation was 1.31% (inactive).
In the case of `CC(COc1ccc(/C=C/c2ccccc2)cc1)[N+](C)(C)C` (stereo unspecified), the compound was classed as inactive in assay [1], in [2], in assay [3] and in assay [10]. For the same compound, the Potency entry in assay [4], in assay [5], in [6], in [7], in assay [11] and in [17] was “inactive” throughout. In addition, the Potency result in assay [12], in assay [13], in assay [14] and in [15] was “inactive” in each case. Also, the activation in [8] is 0.125% (inactive).
For `Cc1ccccc1CNc1ncnc2c1ncn2C1OC(CO)C(O)C1O` (stereo unspecified), the result in [1], in assay [2], in [3], in assay [19] and in assay [10] was inactive. Further, the Potency entry in assay [4], in [5], in [6], in [11], in assay [17] and in assay [13] was “inactive” each time. Further, the Potency result in assay [18], in assay [14] and in [15] was “inactive” in each case. Further, the Potency in assay [16] is 13000 nM (active). Further, the activation in [8] was 1.31% (inactive).

Source of the values: PubChem BioAssay (NCATS).
